The text below walks through data of PMC11995724, “Antibiotic target discovery by integrated phenotypic and activity-based profiling of electrophilic fragments” (Cell chemical biology, 2025).

In all, about 3,200 compounds went through this assay and about 110 (3.4%) showed an effect of 50% or more. This excerpt belongs to a sample that is enriched for strong results.

In this assay the test system is T1, V. cholerae SAD30.
T1 construct: SAD30
Also noted: species or system S. aureus MSSA476 (TSB) or V. cholerae SAD30 (LB); 384-well bacterial growth screen at 25 uM, OD600 relative to DMSO control. The note with it: relative growth, OD600, LB; 25 µM; inhibitor.
With `Cn1cc(C=C(C#N)C(=O)Nc2ccccc2F)c(-c2ccncc2)n1` [9-L15, 2-cyano-N-(2-fluorophenyl)-3-[1-methyl-3-(pyridin-4-yl)-1H-pyrazol-4-yl]prop-2-enamide], the “% of control remaining” value is reported as 89.6669%.
As for `O=C1CCCc2cc(C(=O)CCl)ccc2N1` [10-M20, 7-(2-chloroacetyl)-2,3,4,5-tetrahydro-1H-1-benzazepin-2-one], the “% of control remaining” value came out at 94.6035%.
As for `CCn1nc(C)c(C(=O)CCl)n1` [10-P08, 2-chloro-1-(2-ethyl-5-methyl-2H-1,2,3-triazol-4-yl)ethan-1-one], the figure is 40.2104%; as for `O=C(CCl)c1ccc(O)cc1O` [10-C14, 2-chloro-1-(2,4-dihydroxyphenyl)ethan-1-one], 100.682%; as for `COc1ccccc1CN1C(=O)C=CC1=O` [10-P21, 1-[(2-methoxyphenyl)methyl]-2,5-dihydro-1H-pyrrole-2,5-dione], 42.8599%.
As for `N#CC(=Cc1cccc(Oc2ccccc2)c1)C(=O)N1CCCC1` [9-F06, 3-(3-phenoxyphenyl)-2-(pyrrolidine-1-carbonyl)prop-2-enenitrile], the figure is 85.724%; as for `O=C(CCl)c1ccc(F)cc1F` [10-I18, 2-chloro-1-(2,4-difluorophenyl)ethan-1-one], 22.7547%.
As for `Cc1ccc(NC(=O)CCl)c([N+](=O)[O-])c1` [4-A07, 2-chloro-N-(4-methyl-2-nitrophenyl)acetamide], the “% of control remaining” value is recorded as 105.068%.
In the case of `C=CC(=O)N1CCC(C(=O)N2CCN(c3ccnc(C)n3)CC2)CC1` [2-L06, 1-{4-[4-(2-methylpyrimidin-4-yl)piperazine-1-carbonyl]piperidin-1-yl}prop-2-en-1-one] it was 88.9607%.
Regarding `O=C(CCl)Nc1cccc(Oc2ccccc2)c1` [4-P19, 2-chloro-N-(3-phenoxyphenyl)acetamide], the “% of control remaining” value stood at 96.6142%.
In the case of `C=CC(=O)N1CCC(C(=O)N2Cc3ccc([N+](=O)[O-])cc3C2)CC1` [2-F04, 1-[4-(5-nitro-2,3-dihydro-1H-isoindole-2-carbonyl)piperidin-1-yl]prop-2-en-1-one] it was 98.2245%.
For the compound `c1nc(N2CCSSCC2)c2c3c(sc2n1)CCCC3` [10-M22, 3-(1,2,5-dithiazepan-5-yl)-8-thia-4,6-diazatricyclo[7.4.0.0,2,7]trideca-1(9),2,4,6-tetraene], the “% of control remaining” value worked out at 79.3298%.
As for `O=C(CCl)Nc1nccc(Cl)n1` [6-C19, 2-chloro-N-(4-chloropyrimidin-2-yl)acetamide], the figure is 88.7288%.
Take `Cc1nc(C#N)c(N2CCN(C(=O)CCl)CC2)o1` [5-L18, 5-[4-(2-chloroacetyl)piperazin-1-yl]-2-methyl-1,3-oxazole-4-carbonitrile]: the “% of control remaining” value turned out to be 96.3329%.
As for `COc1ccccc1N1C(=O)C=CC1=O` [10-O10, 1-(2-methoxyphenyl)-2,5-dihydro-1H-pyrrole-2,5-dione], the “% of control remaining” value is 26.0277%.
As to `C=CC(=O)N1CCC(n2ncc3ccccc32)CC1` [1-K22, 1-[4-(1H-indazol-1-yl)piperidin-1-yl]prop-2-en-1-one], the “% of control remaining” value is 95.6652%.
For the compound `COc1ccc(Cl)cc1NC(=O)C(C)Cl` (centres unmarked) [6-G16, 2-chloro-N-(5-chloro-2-methoxyphenyl)propanamide], the “% of control remaining” value is 89.3355%.
As for `N#CC(=Cc1ccc(OC(F)F)cc1)C(=O)N1CCCC1` [8-L22, 3-[4-(difluoromethoxy)phenyl]-2-(pyrrolidine-1-carbonyl)prop-2-enenitrile], the figure is 77.0224%; as for `CC(Cl)C(=O)N(CCc1ccc(F)cc1F)C(C)C` (centres unmarked) [6-D18, 2-chloro-N-[2-(2,4-difluorophenyl)ethyl]-N-(propan-2-yl)propanamide], 71.5897%.
Turning to `COc1ccccc1NC(=O)C(C)Cl` (stereo not drawn) [5-L20, 2-chloro-N-(2-methoxyphenyl)propanamide], the “% of control remaining” value was 97.5097%.
With `C=CC(=O)N(Cc1c(F)cc(C)cc1Cl)C1CCCOCC1` (centres unmarked) [2-A13, N-[(2-chloro-6-fluoro-4-methylphenyl)methyl]-N-(oxepan-4-yl)prop-2-enamide], the “% of control remaining” value is given as 81.8585%.
As for `C=CC(=O)Nc1cc(NC(=O)C2CCC2)ccc1F` [2-E10, N-[4-fluoro-3-(prop-2-enamido)phenyl]cyclobutanecarboxamide], the figure is 92.0486%.
`CSc1cccc(-n2c(C)cc(C(=O)CCl)c2C)c1` [10-J16, 2-chloro-1-{2,5-dimethyl-1-[3-(methylsulfanyl)phenyl]-1H-pyrrol-3-yl}ethan-1-one]: the “% of control remaining” value turned out to be 105.825%.
In the case of `N#CC(=Cc1ccc([N+](=O)[O-])cc1)C(=O)Nc1ccc(Cl)cc1` [8-O11, N-(4-chlorophenyl)-2-cyano-3-(4-nitrophenyl)prop-2-enamide] it was 68.7288%.
`CCCc1ccc(C(=O)CCl)cc1` [10-C04, 2-chloro-1-(4-propylphenyl)ethan-1-one]: the “% of control remaining” value stood at 109.254%.
In the case of `Cc1c(Cl)cccc1NC(=O)CNC(=O)CCl` [5-N20, 2-chloro-N-{[(3-chloro-2-methylphenyl)carbamoyl]methyl}acetamide] it was 102.049%; in that of `Cc1ccccc1N1C(=O)CSC1=C(C#N)C(=O)N1CCCCC1` [8-B12, 2-[3-(2-methylphenyl)-4-oxo-1,3-thiazolidin-2-ylidene]-3-oxo-3-(piperidin-1-yl)propanenitrile], 78.1101%.
As for `Cc1c(Cl)cccc1N1C(=O)C=CC1=O` [10-B17, 1-(3-chloro-2-methylphenyl)-2,5-dihydro-1H-pyrrole-2,5-dione], the figure is 23.3781%.
With `C=CC(=O)NC1CC(C)Cc2cc(OC)ccc21` (centres unmarked) [3-L17, N-(6-methoxy-3-methyl-1,2,3,4-tetrahydronaphthalen-1-yl)prop-2-enamide], the “% of control remaining” value stood at 87.3259%.
Turning to `CN(C(=O)CCl)C1CCN(c2ccccc2F)C1=O` (centres unmarked) [5-A18, 2-chloro-N-[1-(2-fluorophenyl)-2-oxopyrrolidin-3-yl]-N-methylacetamide], the “% of control remaining” value came to 104.066%.
In the case of `CC(Cl)C(=O)N1Cc2ccccc2OCC1C` (centres unmarked) [7-F11, 2-chloro-1-(3-methyl-2,3,4,5-tetrahydro-1,4-benzoxazepin-4-yl)propan-1-one] it was 75.731%.
In the case of `CN(C)c1nc(N2CCOCC2)ncc1NC(=O)CCl` [5-M22, 2-chloro-N-[4-(dimethylamino)-2-(morpholin-4-yl)pyrimidin-5-yl]acetamide] it was 105.916%.
In the case of `Cc1cc(C(=O)CCl)c(C)n1-c1cc(Cl)cc(Cl)c1` [10-I04, 2-chloro-1-[1-(3,5-dichlorophenyl)-2,5-dimethyl-1H-pyrrol-3-yl]ethan-1-one], the “% of control remaining” value was 87.746%.
In the case of `CCOc1ccc(C(=O)C(C)Cl)cc1` (centres unmarked) [10-G06, 2-chloro-1-(4-ethoxyphenyl)propan-1-one] it was 103.331%; in that of `CC(Cl)C(=O)NCc1csc2ccccc12` (stereo not drawn) [7-C11, N-[(1-benzothiophen-3-yl)methyl]-2-chloropropanamide], 69.5192%.
As for `O=C(CCl)c1ccccn1` [10-J03, 2-chloro-1-(pyridin-2-yl)ethan-1-one], the “% of control remaining” value is given as 0%.
Consider `CC(NC(=O)CCl)c1cn(-c2ccccc2)nn1` (stereo not drawn) [5-O06, 2-chloro-N-[1-(1-phenyl-1H-1,2,3-triazol-4-yl)ethyl]acetamide], for which the “% of control remaining” value worked out at 103.73%.
As for `O=C(CCl)c1c[nH]c2ccc(F)cc12` [10-O11, 2-chloro-1-(5-fluoro-1H-indol-3-yl)ethan-1-one], the figure is 23.3781%.
As for `CC(C#N)CSc1ccccc1NC(=O)CCl` (centres unmarked) [6-K16, 2-chloro-N-{2-[(2-cyano-2-methylethyl)sulfanyl]phenyl}acetamide], the figure is 86.757%; as for `O=C(CCl)NCCCc1ccccc1` [4-N04, 2-chloro-N-(3-phenylpropyl)acetamide], 112.487%.
In the case of `O=S(=O)(CC=C(Cl)Cl)N1CCSSCC1` [10-P19, 5-(3,3-dichloroprop-2-ene-1-sulfonyl)-1,2,5-dithiazepane] it was 92.5774%.
For the compound `CSc1ccccc1NC(=O)CN(C)C(=O)CCl` [4-L03, 2-chloro-N-methyl-N-({[2-(methylsulfanyl)phenyl]carbamoyl}methyl)acetamide], the “% of control remaining” value was found to be 116.282%.
With `CC(=O)Nc1cccc(N2C(=O)C=CC2=O)c1` [10-D09, N-[3-(2,5-dioxo-2,5-dihydro-1H-pyrrol-1-yl)phenyl]acetamide], the “% of control remaining” value is given as 85.564%.
As to `N#CC(=Cc1cc2c(cc1[N+](=O)[O-])OCO2)C(=O)NC1CCCCC1` [8-F22, 2-cyano-N-cyclohexyl-3-(6-nitro-1,3-dioxaindan-5-yl)prop-2-enamide], the “% of control remaining” value is recorded as 83.6846%.
In the case of `CC(C)Cn1c(N)c(C(=O)CCl)c(=O)[nH]c1=O` [10-F08, 6-amino-5-(2-chloroacetyl)-1-(2-methylpropyl)-1,2,3,4-tetrahydropyrimidine-2,4-dione] it was 101.305%; in that of `CN(Cc1ccccc1)S(=O)(=O)c1ccc(NC(=O)CCl)cc1` [5-K08, N-{4-[benzyl(methyl)sulfamoyl]phenyl}-2-chloroacetamide], 97.1735%; in that of `C=CC(=O)NCc1nc2ccccc2n1C1CC1` [2-N03, N-[(1-cyclopropyl-1H-1,3-benzodiazol-2-yl)methyl]prop-2-enamide], 105.172%.
With `O=C(CCl)c1cc(Cl)sc1Cl` [10-D16, 2-chloro-1-(2,5-dichlorothiophen-3-yl)ethan-1-one], the “% of control remaining” value was 21.5079%.
As for `CS(=O)(=O)Nc1ccc(C(=O)CCl)cc1` [10-D19, N-[4-(2-chloroacetyl)phenyl]methanesulfonamide], the figure is 31.3267%; as for `Cc1ccc(SCCNC(=O)CCl)cc1` [4-K21, 2-chloro-N-{2-[(4-methylphenyl)sulfanyl]ethyl}acetamide], 111.279%; as for `O=C1C=CC(=O)N1c1ccc(Oc2ccccc2)cc1` [10-F17, 1-(4-phenoxyphenyl)-2,5-dihydro-1H-pyrrole-2,5-dione], 26.1835%.
In the case of `CC(Cl)C(=O)Nc1ccc(F)c(Cl)c1` (centres unmarked) [4-A04, 2-chloro-N-(3-chloro-4-fluorophenyl)propanamide] it was 99.7196%; in that of `CN(c1ccc(C(=O)CCl)cc1)S(C)(=O)=O` [10-F19, N-[4-(2-chloroacetyl)phenyl]-N-methylmethanesulfonamide], 14.0269%.
In the case of `COc1cc([N+](=O)[O-])ccc1NC(=O)CCl` [4-O07, 2-chloro-N-(2-methoxy-4-nitrophenyl)acetamide] it was 100.582%; in that of `N#CC(=Cc1ccc(Cl)cc1Cl)C(=O)Nc1nccs1` [9-H19, 2-cyano-3-(2,4-dichlorophenyl)-N-(1,3-thiazol-2-yl)prop-2-enamide], 79.4697%; in that of `CC(Cl)C(=O)Nc1ccccc1C#N` (centres unmarked) [6-A11, 2-chloro-N-(2-cyanophenyl)propanamide], 96.0091%.
